Bioassay records from PubChem BioAssay.
Pf growth 48h – Primary qHTS for delayed death inhibitors of the malarial parasite plastid, 48 hour incubation; P. falciparum luciferase growth in erythrocytes, 48 h; Potency, µM (series often up to 28.7 µM), for inactives: at the top dose activity change, negative = inhibition, usual class: inhibitors; actives 5.9% (n = 310,000); further: potency means the concentration at half of the fitted maximal effect
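In quantitative HTS format, infected erythrocytes bearing luciferase-reporter parasites were treated for a single generation at 37 C. Luminescence after adding detection reagent served as the growth measure.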
Pf growth 96h – Primary qHTS for delayed death inhibitors of the malarial parasite plastid, 96 hour incubation; P. falciparum luciferase reporter growth, 96 h; actives 6.9% (n = 320,000); Potency, µM (titrated, usually from 28.7 µM), for the others: at the highest dose activity change, negative = inhibition, actives largely listed as inhibitors; AID 504834, 2011; further: potency means the concentration at half of the fitted maximal effect
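Parasite growth measured via integrated firefly luciferase reporter in P. falciparum. Infected erythrocytes at 2% hematocrit, 0.05% parasitemia final were treated 96 hours at 37 C under 5% CO2, and luminescence was read.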
HCV inhibitor – qHTS Assay for Inhibitors of Hepatitis C Virus (HCV); Huh7.5.1 HCVcc-Cre infection, luciferase reporter, 44 h; Potency, µM (highest dose often 41.8 µM), inactives show at the highest dose activity change, negative = inhibition, actives largely listed as inhibitors; actives 3.4% (n = 340,000); AID 651820, 2012; further: potency means the concentration at half of the fitted maximal effect
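Infectious HCVcc-Cre (~0.5 moi) was added to cells just after compound, with cells seeded 4 h earlier at 1,000 per well. Luciferase activity after 44 h culture reported infection; substrate was incubated 15 min at room temperature before reading.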
HCMV antiviral – qHTS Assay for inhibitors of the human cytomegalovirus (HCMV); actives 4.5% (n = 410,000); HFF cells, HCMV-luciferase reporter, 72 h; active compounds read low; activity change, negative = inhibition, % at 57.5 µM; in the data active means activity change below about -60%; inconclusive means no clear call, values can overlap the other calls; inactive means above about -39%
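Steps: HFFs plated, 16 h 37C; compounds added; HCMV-luciferase added to MOI 1 PFU/cell; 72 h 37C; OneGlo reagent, 5 min room temperature; luminescence read, normalized to controls.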
Numbers without * were called inactive; ? = inconclusive; nt = no result shown. Most compounds without a hit are left out; they make up all but 13% or so of the library. Unless noted, the call rests on the fitted dose curve; in most records, active means well fitted inhibition curve with a large enough effect; inconclusive means small, poorly fitted or top-dose-only effect, or another doubt; inactive means no such curve, though single readings can be large or run the other way. On the % scale 0 is the no-effect control and ±100 the full control effect.

SMILES | Pf growth 48h | Pf growth 96h | HCV inhibitor | HCMV antiviral
CCN(CC1CCCO1)C(=O)c1cc(COc2cc(C)c(Cl)c(C)c2)on1 (centres undefined) | 2% | 12µM* | -29% | 33
Cc1c(C(=O)N2CCN(c3ccc([N+](=O)[O-])cc3)CC2)oc2ccccc12 | ? | ? | ? | -21
COc1ccc(NC(=O)CSCc2ccc(C)cc2)cc1 | 5% | 23% | 11% | -30
CC(C)Cn1c(SC(C)C(=O)Nc2ccc3c(c2)OCCO3)nc2ccccc2c1=O (centres undefined) | ? | nt | -17% | ?
COC(=O)N/N=C/c1ccc(OS(=O)(=O)c2ccc(C)cc2)c(OC)c1 | ? | ? | 0% | -35
COc1cccc(CN2CCN(C(=O)[C@H]3O[C@@H](n4cnc5c(N)ncnc54)[C@H](O)[C@@H]3O)CC2=O)c1 | nt | nt | nt | 10
C=CCn1c(SCC(=O)Nc2sccc2C(N)=O)nc2ccc(Cl)cc2c1=O | -10% | -46% | 7.9µM* | -82*
C/C(=C\C(=O)OCCCCCCCCC(=O)O)C[C@@H]1OC[C@H](C[C@@H]2O[C@H]2[C@@H](C)[C@H](C)O)[C@@H](O)[C@H]1O | 0.19µM* | 0.03µM* | 18% | 3
COc1ccc(NC(=O)CSc2c(C)nn(-c3nnc(C)c(=O)[nH]3)c2C)cc1 | -13% | 12µM* | 14% | 33
COc1ccc(CC(=O)Nc2cccc(-c3nnc(-c4ccco4)o3)c2)cc1 | ? | 0% | ? | ?
Cn1c(SCCCC(=O)c2ccc(F)cc2)nnc1-c1ccncc1 | ? | 10µM* | -23% | -33
COc1cc(NC(=O)c2cc(C(C)C)on2)c(OC)cc1Cl | 13µM* | -11% | 11µM* | 85
O=C(COc1cccnc1[N+](=O)[O-])NCCc1ccc(Cl)cc1Cl | ? | -8% | 8% | -64*
COc1ccc(-n2nc(C(=O)N3CCN(c4cccc(C)c4)C(C)C3)c3c4ccccc4n(C)c3c2=O)cc1Cl (centres undefined) | nt | nt | nt | 13
CC(C)CN1CCN(C2CCN(C(C)C)CC2)C(CCO)C1 (centres undefined) | ? | 16% | nt | nt
C=CS(=O)(=O)c1ccc(Oc2ccc(S(=O)(=O)C=C)cc2)cc1 | 6% | nt | ? | -102*
COc1cccc(CNCc2ccc(OC)c3ccccc23)c1OC | ? | ? | ? | 19
COc1cc(SSc2cc(OC)cc([N+](=O)[O-])c2N)c(N)c([N+](=O)[O-])c1 | ? | 9.3µM* | -13% | -98*
NC1=NC[C@@H](Cc2ccc(O)cc2)N1CCc1cccc(F)c1 | 10µM* | 1.9µM* | 21% | 9
Cc1ccc(C(=O)N2CCN(c3ccccc3O)CC2)cc1S(=O)(=O)N1CCCCC1 | 13µM* | -103% | ? | 3
CC1(C)Cc2ccccc2-c2nnc(-c3cccnc3)n21 | 2.3µM* | nt | 20% | -22
COc1ccc(Nc2nccc3c2cc(-c2cccc(F)c2)n3C)cc1OC | nt | nt | nt | -28
COc1ccc(NC(=O)c2ccc(C#N)cc2)cc1NS(=O)(=O)c1ccc(F)cc1 | 0% | -3% | -22% | -18
CCOc1ccc(Cl)cc1CNCCCSc1ncccn1 | 27% | 13µM* | -9% | -6
COc1ccc(-n2c(=S)[nH]c3cc(C(=O)NCc4ccccc4OC)ccc3c2=O)c(OC)c1 | -16% | 16% | ? | ?
SMILES | Pf growth 48h | Pf growth 96h | HCV inhibitor | HCMV antiviral
CC[N+](CC)(CCNC(=O)C(=O)NCC[N+](CC)(CC)Cc1ccccc1Cl)Cc1ccccc1Cl | ? | 6µM* | nt | nt
CCCCOC(=O)c1ccc(NS(=O)(=O)c2c(C)nc3scc(C)n3c2=O)cc1 | nt | nt | nt | -28
COc1ccc(C2Nc3ccccc3-c3nnc(SC)nc3O2)cc1C (centres undefined) | nt | nt | nt | 13
Cc1cccc(CNC(=O)c2ccc(NC(=O)N3CC(C)Sc4ccccc43)cc2)c1 (centres undefined) | nt | nt | nt | 4
Cc1cc(=O)[nH]c(Nc2cccc(C(F)(F)F)c2)n1 | ? | 13µM* | ? | ?
Cc1oc(-c2ccc(Cl)cc2)nc1CN1CCCC(C(=O)NCc2cccnc2)C1 (centres undefined) | 3% | 0% | 1µM* | -84*
O=C(C1CCC1)N1CCN(c2ccnc3cc(Cl)ccc23)CC1 | 13µM* | 10µM* | ? | -87*
COc1ccccc1C(=O)Nc1ncc2c(n1)CC(c1ccco1)CC2=O (centres undefined) | ? | 13% | ? | -84*
O=C(c1cnn(Cc2ccccc2)c1)N1CCN(S(=O)(=O)/C=C/c2ccccc2)CC1 | ? | -29% | -4% | -29
Cc1cccc(N(CC(=O)Nc2ccccc2F)S(C)(=O)=O)c1 | nt | 5.2µM* | 0% | 7
CCN(CC)CCCNC(=O)c1c(C)oc2ncn(CC(C)C)c(=O)c12 | nt | nt | nt | 12
CC(=O)N1CCN(C(=O)c2ccc(Cl)c(S(=O)(=O)N3CCc4ccccc43)c2)CC1 | ? | ? | 4% | 0
O=[N+]([O-])c1ccc(N2CCN(S(=O)(=O)c3ccccc3)CC2)cc1NCCN1CCOCC1 | 13µM* | 9.3µM* | ? | 14
O=C(Nc1ccc(Oc2ccccc2)cc1)c1csc(COCCO)n1 | nt | nt | nt | -81*
O=C(Nc1ccc(Oc2ccc3c(c2)C(=O)N(c2ccc(O)cc2)C3=O)cc1)c1cccs1 | 26% | ? | -13% | -78*
CC(C)c1ccccc1OCC(=O)Nc1ccc2[nH]ncc2c1 | ? | ? | 22µM* | ?
COc1ccc(NC(=O)CCS(=O)(=O)c2nc(-c3cccs3)cc(C(F)(F)F)n2)cc1OC | nt | nt | nt | -101*
COc1cc2ccccc2cc1C(=O)N1CC(C)CC(C)C1 (centres undefined) | 0.33µM* | 0.29µM* | -11% | -33
Cc1ccc(C2=NO[C@@](CC(=O)O)(C(=O)Nc3ccc4c(c3)OCCO4)C2)cc1 | 32% | 8% | 17% | 4
COc1ccccc1NC(=O)N1CCN(c2ccnc3cc(Cl)ccc23)CC1 | 2.1µM* | 2.6µM* | ? | -67*
Cc1cc(=O)oc2c3c(cc(OCC(=O)NCC(=O)O)c12)OC(C)(C)CC3 | -7% | 11% | -9% | 0
O=C(Nc1ccc(C(=O)O)cc1)Nc1ccc([N+](=O)[O-])cc1 | -1% | 8% | -7% | 14
CCCCn1c(N)c(N(CC)C(=O)c2cccc(OC)c2)c(=O)[nH]c1=O | 11% | -12% | 5% | -72*
Cc1cc(C)cc(NC(=O)/C(C#N)=C/c2cn(CC(=O)NCc3ccco3)c3ccccc23)c1 | 5% | 21% | ? | -85*
Cc1ccc(N2CC(NC(=O)c3ccc(Br)o3)CC2=O)cc1C (centres undefined) | nt | nt | nt | 32
CC(=O)Nc1ccc(-n2cnnn2)cc1 | 16% | -12% | 9% | 40
CCN(c1ccccc1)S(=O)(=O)c1ccc(C(=O)N(CCCN(C)C)c2nc3c(C)cccc3s2)cc1 | 15µM* | 9.3µM* | -24% | -28
Cn1c(N)c(C(=O)COC(=O)c2ccc(Cl)c(S(=O)(=O)N3CCCC3)c2)c(=O)n(C)c1=O | 8.3µM* | ? | ? | -16
Cc1ccc(-c2c3c(=O)n(C)c(=O)n(C)c3c3n2-c2ccccc2NC3c2ccc(C)cc2O)cc1 (centres undefined) | nt | nt | nt | -96*
Cc1cc(N2CCN(c3ccccc3F)CC2)nc2cc(O)ccc12 | 10µM* | 0% | -25% | 131
